We go through 39 compounds from PubChem BioAssay (EPA / NIEHS).

Inconclusive results are not listed. More than one record can exist for a structure, and the calls need not agree. Calls of active or inactive are those of the source. How the source made its calls: active means hit-call score of the fitted dose curve at least 0.9, where 1 is the maximum; inconclusive means response in the unintended direction; inactive means score below 0.9. *1 amine or outer side, *2 acyl side, *3 side chain or, on linkers, in order; H or OH if unused. Where a SMILES comes first, the peptide text is derived from it. Bridges are numbered along the chain shown (N, C = ends). [ ]: non-standard residue; d: D form. The star is where a group is joined. X3 = NC1=N[C@@H]([C@H](N[*:1])C(=O)[*:2])C[C@H](O)N1; ΔAla(Z-3-ureido) = NC(=O)N/C=C(\N)C(=O)O; β3hOrn = NCCC[C@H](N)CC(=O)*; Dap = NC[C@H](N)C(=O)O

The assay in a line: TOX21_p53_BLA_p2_viability: Viability Assessment in the Tox21 HCT-116 p53 Agonism Beta-lactamase Assay, Phase 2 (AID 2283591).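 Further: compound exposure lasted 16 h at 37 °C; actives lower the ATP signal meaning cytotoxicity.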 From the text:
TOX21_p53_BLA_p2 is a cell-based, single-readout assay that uses HCT116, a human intestinal cell line, […] in a 1536-well plate.TOX21_p53_BLA_p2_viability is an assay readout measuring cellular ATP content and detected with CellTiter-Glo Luciferase-coupled ATP quantitation.TOX21_p53_BLA_p2_viability used a type of viability reporter where loss-of-signal activity can be used to understand changes in the cell viability. Furthermore, this assay endpoint can be referred to as a secondary readout, because this assay has produced multiple assay endpoints where this one serves a viability function. To generalize the intended target to other relatable targets, this assay endpoint is annotated to the cell cycle intended target family, where the subfamily is cytotoxicity.
Thawing Method: Place 14 mL of pre-warmed thaw medium into a 15 mL of conical tub. Remove the vial of cells to be thawed from liquid nitrogen and thaw rapidly by placing at 37C in a water bath with gentle agitation for 1-2 minutes. Decontaminate the vial by wiping with 70% ethanol before opening in a biological safety cabinet. Transfer the vial contents drop-wise into 14 mL of thaw medium in a sterile 15-mL conical tub. Centrifuge cells at 900 rpm for 4 minutes and resuspend in thaw medium. Transfer contents to the T75 tissue culture flask containing Thaw Medium and place flask in a humidified 37C/5% CO2 incubator. Switch to growth medium at first passage.Propagation Method: Aspirate medium, rinse once in DPBS, add 0.25% Trypsin/EDTA and swirl to coat the cell evenly. Add an equal volume of Growth Medium to inactivate Trypsin after 2-3 minutes incubation at 37C. Centrifuge cells at 900 rpm for 4 minutes and resuspend in growth medium. Cell should be passage or fed at least twice a week.Assay Protocol: Harvest cells from culture in growth medium and resuspend in assay medium. 2.2 Dispense 4000 cells/5 uL/well into 1536-well black/clear bottom plates using a Multidrop dispenser. After the cells were incubated at 37C for 5 hours, 23 nL of compounds dissolved in DMSO were transferred to the assay plate by a PinTool resulting in a 217-fold dilution. Incubate the plates for 16 hours at 37C, 5% CO2. Add 1 uL of 6X LiveBLAzer FRET B/G (CCF4-AM) Substrate Mixture to each well using a BioRAPTR dispenser and incubate the plates at room temperature for 2 hours. Measure fluorescence intensity at 460 and 530 nm emission and 405 nm excitation by an Envision detector. Data is expressed as the ratio of 460nm/530nm emissions. Add 4 uL of Cell-titer Glo to each well using BioRAPTR and incubate the plates at room temperature for […]. For cell viability readout that measures cytotoxicity, 4 ul/well of CellTiter-Glo reagent was added into the assay plates using a Flying Reagent Dispenser. After 30 min incubation at room temperature, the luminescence intensity in the plates was measured using a ViewLux plate reader.
For `OC[C@@H](O)C(O)[C@H](O)CO`, the call was inactive. As for `O=C1c2ccccc2C(=O)C1(O)O`, the AC50 (usually the concentration giving half of the maximal activity seen) was 88.5 µM (active). As to `CNC(=O)c1cc(Oc2ccc(NC(=O)Nc3ccc(Cl)c(C(F)(F)F)c3)cc2)ccn1`, the call was inactive.

As for `CC(=O)c1ccc2c(c1)N(CCCN(C)C)c1ccccc1S2`, the outcome was inactive.

On to `NC(=O)c1cc[n+](CC2=C(C(=O)O)N3C(=O)[C@@H](NC(=O)[C@@H](c4ccccc4)S(=O)(=O)[O-])[C@H]3SC2)cc1`, for which the compound was classed as inactive. With `O=C(CCCN1CCC(O)(c2cccc(C(F)(F)F)c2)CC1)c1ccc(F)cc1`, the compound was called inactive. On to `c1ccc(CNc2ncnc3nc[nH]c23)cc1`, for which the compound was classed as inactive. For `O=C(Cl)c1ccccc1[N+](=O)[O-]`, the outcome was inactive. The same measure, in the same setting: the value for `CC(C)(C)C(=O)CC(=O)C(C)(C)C` was “inactive”; that for `Cn1cc(NC(=O)c2cc(NC(=O)c3cc(NC=O)cn3C)cn2C)cc1C(=O)NCCC(=N)N` was “inactive”; that for `CCN(CC)CCOCCOC(=O)C(CC)(CC)c1ccccc1` was “inactive”. In the case of `CC1CN(c2ccccc2)NC1=O` (stereo not given), the outcome was inactive. Same read-out and setting: the value for `CO/N=C(/C(=O)N[C@@H]1C(=O)N2C(C(=O)OCOC(=O)C(C)(C)C)=C(C)CS[C@H]12)c1csc(N)n1` was “inactive”; that for `BrC/C=C/CBr` was “inactive”. In the case of `N#CC(c1ccc(Cl)cc1)c1c(Cl)cc(-n2ncc(=O)[nH]c2=O)cc1Cl` (stereo not given), the compound was classed as inactive. On the same count and under the same terms, then `CC12CC3CC(C)(C1)CC(N)(C3)C2`, with “inactive”; and `NCCC[C@H](N)CC(=O)N[C@H]1CNC(=O)[C@H]([C@H]2C[C@H](O)NC(N)=N2)NC(=O)/C(=C/NC(N)=O)NC(=O)[C@H](CO)NC(=O)[C@H](CO)NC1=O` (β3hOrn-[Dap]SS[ΔAla(Z-3-ureido)][X3]; lactam 1-C), with “inactive”; and `c1cnccn1`, with “inactive”. In the case of `COc1ccc2cc3[n+](cc2c1OC)CCc1cc2c(cc1-3)OCO2`, the AC50 was 20.8 µM (active) and the outcome was inactive. With `CN1CCN(c2cc3c(nn2)Oc2ccccc2N3C)CC1`, the call was inactive. As for `CC(=O)Nc1cccc(O)c1`, the compound was called inactive. Regarding `Nc1nc(/C(=C/CC(=O)O)C(=O)N[C@@H]2C(=O)N3C(C(=O)O)=CCS[C@H]23)cs1`, the outcome was inactive.

Regarding `Cn1cc(S(C)=O)c(=O)c2ccc(F)cc21` (stereo not given), the compound was classed as inactive. Still for that read-out and setting: the value for `CCCCCCCCCCCCCCCCCCCCCC(=O)Nc1ccn([C@@H]2O[C@H](CO)[C@@H](O)[C@@H]2O)c(=O)n1` was “inactive”; that for `CCCCCCCCN` was “inactive”.

Consider `CCN(Cc1ccncc1)C(=O)C(CO)c1ccccc1` (stereo not given), for which the outcome was inactive. In the case of `CC(C)[C@@H](N)C(=O)O`, the compound was classed as inactive.

Regarding `Cn1c(=O)c2c(ncn2CC(O)CO)n(C)c1=O` (stereo not given), the outcome was inactive. Same read-out and setting: then `CN(C)c1ccc(/C=C/c2ccc([N+](=O)[O-])cc2)cc1`, with “inactive”; and `O=[N+]([O-])c1ccc2[nH]ncc2c1`, with “inactive”.

For the compound `CN(C)CCOC(=O)COc1ccc(Cl)cc1`, the call was inactive. On to `C#C[C@]1(OC(C)=O)CC[C@H]2[C@@H]3CCC4=C/C(=N/O)CC[C@@H]4[C@H]3CC[C@@]21CC`, for which the AC50 is 37.2 µM (active). Consider `Cc1cc(C)c(NC(=O)CN(CC(=O)O)CC(=O)O)c(C)c1Br`, for which the outcome was inactive. With `NCCN1CCNC1=O`, the outcome was inactive. On the same count and under the same terms, the value for `c1ccc(CCNc2nc(-c3ccccc3)cs2)cc1` was “inactive”; that for `Nc1ccc(C(=O)Oc2ccccc2)c(O)c1` was “inactive”; that for `CC(CO)(CO)CO` was “inactive”. Same read-out and setting: the value for `CCCCCCCCCCC(=O)O` was “inactive”; that for `O=c1[nH]c(=O)n([C@H]2C[C@H](O)[C@@H](CO)O2)cc1I` was “inactive”.
